SMN2 splice enh: SMN2 splice variant enhancement. HEK293 SMN2-luciferase splicing reporter, luminescence, 30-36 h. Potency, µM (doses to about 46.1 µM), without a hit: top-dose activity change, positive = activation, most hits filed as activators. 210,000 tested, 2.8% active. AID 1458; further: % of control where 0% means no effect; nearly all actives have a fitted effect of over 55% in size
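qHTS luciferase splicing reporter: luminescence rises when SMN2 exon 7 is included in transfected HEK293 cells. Compound exposure lasted 30-36 h at 37C, with 4.5 mM final sodium butyrate as control, followed by a ONE-Glo read.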
ELG1 repair inh: ELG1-dependent DNA repair inhibition; HEK293T ELG1-luciferase reporter, luminescence, 16 h; DNA damage induced by 5-fluorouridine; Potency, µM (top dose mostly 46.1 µM), for the others: at the highest dose activity change, negative = inhibition, hits mostly inhibitors; 330,000 tested, 2.3% active; further: on the % scale 0 is the no-effect control and ±100 the full control effect; nearly all actives have a fitted effect of over 55% in size
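HEK293T cells expressing luciferase-tagged ELG1 (2,000/well) received 5-Fluorouridine plus compound or DMSO for 16 hr at 37 °C. Luciferase was read by ONE-Glo luminescence after 30 min at room temperature.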
FLuc counter: firefly luciferase modulation, counter-screen for miR-21 project. P08659. 360,000 tested, 6.9% active. purified FLuc, Km substrates, luminescence inhibition. Potency, µM (top dose mostly 57.5 µM), for inactives: top-dose activity change, negative = inhibition, hits mostly inhibitors;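 further: plate controls were vehicle for no effect and reference inhibitor for full effect; nearly all actives have a fitted effect of over 55% in size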
Target sequence (P08659 whole entry, looked up): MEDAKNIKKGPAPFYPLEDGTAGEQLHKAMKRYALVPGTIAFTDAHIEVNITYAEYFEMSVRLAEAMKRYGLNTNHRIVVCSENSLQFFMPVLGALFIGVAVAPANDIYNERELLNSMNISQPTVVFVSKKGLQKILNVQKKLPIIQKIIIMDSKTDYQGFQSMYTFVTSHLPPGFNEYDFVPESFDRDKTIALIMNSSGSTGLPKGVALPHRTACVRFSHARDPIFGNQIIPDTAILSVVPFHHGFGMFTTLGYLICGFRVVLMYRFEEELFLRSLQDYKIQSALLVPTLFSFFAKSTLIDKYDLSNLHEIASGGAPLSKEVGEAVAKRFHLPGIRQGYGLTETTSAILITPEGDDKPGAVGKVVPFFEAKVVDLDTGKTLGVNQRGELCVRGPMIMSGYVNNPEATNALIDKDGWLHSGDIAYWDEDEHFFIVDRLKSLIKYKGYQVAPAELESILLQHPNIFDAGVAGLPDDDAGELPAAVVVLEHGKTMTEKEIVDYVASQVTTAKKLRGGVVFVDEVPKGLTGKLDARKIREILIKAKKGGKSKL
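Purified P. pyralis luciferase, 10 nM final, with Km-level 10 uM D-luciferin and 10 uM ATP in 50 mM Tris acetate pH 7.5, 10 mM Mg acetate, 0.01% Tween-20, 0.05% BSA; 6-point qHTS titration about 60 µM downward; luminescence read.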
ELG1 genotoxic: inducers of genotoxicity in HEK293T ELG1-luciferase cells | 330,000 tested, 1.3% active | Potency, µM (series often up to 46 µM), inactives show at the highest dose activity change, positive = activation, actives largely listed as activators | HEK293T ELG1-luciferase reporter, luminescence, 16 h; further: % of control where 0% means no effect; nearly all actives have a fitted effect of over 60% in size
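Quantitative HTS format in 1536-well plates. HEK293T ELG1-luciferase reporter cells receive test compound and are incubated 16 hr at 37 °C, 5% CO2; ONE-Glo added, 30 min room temperature, then luminescence read.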
NPC1 prom act: activators of NPC1 promoter | 320,000 tested, 2.4% active | Huh7 NPC1 promoter luciferase reporter, 24 h | AID 485313 | Potency, µM (top dose mostly 9.22 µM), for inactives: at the highest dose activation, actives largely listed as activators; further: % of control where 0% means no effect; nearly all actives have a fitted effect of over 60% in size
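In 1536-well qHTS, Huh7 cells harboring an NPC1 promoter–luciferase construct received compound for 24 h; activation was quantified by luminescence following luciferase reagent addition.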
Rab9 promoter act: Rab9 promoter activation | Potency, µM (doses to about 9.22 µM), for the others: at the highest dose activation, negative = inhibition, actives largely listed as activators | Huh7 Rab9 promoter-luciferase reporter, luminescence, 24 h | 320,000 tested, 2.8% active; further: % of control where 0% means no effect; nearly all actives have a fitted effect of over 60% in size
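Huh7 cells stably carrying a Rab9 promoter-luciferase reporter, 1500 cells per well in OP-MEM I with 10% FBS, treated with compound 24 hours at 37C. Luciferase activity read by luminescence after 10 minutes with Amplite reagent.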
The depositor's hits bear a star; ? = inconclusive; . = not tested or not shown; [ ] = dose if it differs, or a comment. In the library only some 9.2% were active in any assay of this set; here they are far more common. The call rests on the fitted dose curve; in most records, active means well fitted curve in the direction sought with a large enough effect; inconclusive means small, poorly fitted or top-dose-only effect, or another doubt; inactive means no such curve, though single readings can be large; an effect the other way counts as inactive or inconclusive. Potency means the concentration at half of the fitted maximal effect.

SMILES | SMN2 splice enh | ELG1 repair inh | FLuc counter | ELG1 genotoxic | NPC1 prom act | Rab9 promoter act
CCOc1ccc2nc(NCCNC(=O)c3cc(OC)c(OC)c(OC)c3)c(C#N)cc2c1 | . | 13µM* | -1% | -6% | 1% | -3%
COc1cccc(Nc2c(Nc3cccc(OC)c3)c(=O)c2=O)c1 | . | 10% | 1% | 0% | -3% | -3%
O=C(COC(=O)c1n[nH]c2ccccc12)c1cc(F)ccc1F | -20% | 5% | ? | -1% | -1% | 2%
COc1ccccc1NC(=O)c1nnn(-c2ccc(F)cc2)c1C | 3% | . | 0% | . | . | .
COCCn1c(SCC(=O)NCc2ccc(F)cc2)nc2ccccc21 | . | 23% | 2% | 1% | 0% | 0%
COCCCn1cnc2c(c1=O)c1nc3ccccc3nc1n2-c1ccccc1 | -7% | 0% | 2% | -1% | 1% | 2%
COc1ccc(-n2c(SCC(=O)Nc3nccs3)nnc2-c2ccoc2C)cc1 | 4% | 21µM* | 7% | 0% | -1% | -6%
Cc1cnc(NC(=O)Nc2ccc(Cl)cc2)s1 | 173% | ? | 4.8µM* | ? | 14% | -31%
COc1cc(/C=C/c2ccc3cccc(O)c3n2)cc(Br)c1OC | . | ? | 4.8µM* | 23µM* | 2.8µM* | 4µM*
CCOC(=O)Cc1c(C)nc2c(-c3ccc(Cl)cc3)c(C)[nH]n2c1=O | -5% | -4% | 0% | -10% | 5% | -10%
CCc1nnc(NC(=O)CSc2nnnn2C)s1 | 14% | ? | 0% | -3% | -2% | 2%
O=C(CNC(=O)c1cccs1)c1ccc(Br)cc1 | . | ? | 9.5µM* | ? | 0.79µM* | 0.45µM*
COCCNC(=O)C(=O)Nc1cccc(Br)c1 | -13% | ? | -1% | ? | 3% | 3%
CN1CCC(=O)N([C@H](CN=[N+]=[N-])Cc2ccccc2)CC1 | . | -23% | 4% | -1% | -5% | -3%
CN1CCN(C(=O)CNc2ccc(C(F)(F)F)cc2[N+](=O)[O-])CC1 | . | 6% | -1% | -1% | -3% | -3%
Cc1cc2nc(-c3ccc(SCc4ccc(C#N)cc4)nc3)[nH]c2cc1C | -26% | ? | 5.4µM* | 1% | -3% | -3%
Cc1nc2cc(NC(=O)N3c4ccccc4CC3C)ccc2o1 (stereo not drawn) | 11µM* | ? | 6µM* | 3.3µM* | 0.79µM* | 0.89µM*
COc1ccc(C(=O)CSc2nnn(-c3cccc(NC(C)=O)c3)n2)cc1 | . | ? | 17µM* | 5% | ? | ?
Cc1nc2ccc(NC(=O)c3cncc(Br)c3)cc2s1 | . | 23µM* | ? | -6% | ? | 30%
Cc1ccc(NC(=O)CCCn2c(=O)c3cccn3c3cccnc32)c(Cl)c1 | . | . | 5% | . | . | .
O=C(Oc1ccccc1)c1cc2ccccc2oc1=O | 0% | 8% | 15µM* | 2% | 1% | -5%
Cc1cccc(Cn2ccc(NC(=O)c3ccc4c(c3)OCO4)n2)c1 | -4% | -11% | 17µM* | 6% | -1% | 3%
COc1cccc(Nc2ccc(Nc3cccc(OC)c3)nn2)c1 | 4% | -19% | 19µM* | -1% | -2% | -7%
O=c1[nH]c2ccccc2n1CCC1CCCCC1 | -20% | ? | ? | 10% | 12% | 29%
O=C(O)/C(=C\c1ccncc1)c1cccc2ccccc12 | -14%[9.22 µM] | . | . | . | . | .
